High-throughput results as filed in PubChem BioAssay.
This is a sample that favours compounds with a hit; in the whole collection about 2.8% have one here.
ATXN2 expr inh: Primary qHTS for Inhibitors of ATXN expression; HEK-293 ATXN2-luciferase reporter, luminescence, 24 h; 360,000 compounds, 0.72% hits; Potency, µM (series often up to 57 µM), without a hit: top-dose activity change, negative = inhibition, usual class: inhibitors; also: potency is read from the fitted curve at half-maximal effect; % is scaled to controls: 0 for no effect and ±100 for the full control effect; nearly all actives have a fitted effect of over 55% in size
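qHTS (up to 57 uM final) was run with 24 h compound exposure of reporter cells at 37 °C. Each well was multiplexed: SteadyGlo luminescence measured ATXN2-luciferase expression after a fluorogenic Gly-Phe-AFC viability readout (25 uM final).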
S2 tox: Viability Counterscreen for Primary qHTS for Inhibitors of ATXN expression. S2 cells (HEK-293 line with an ATXN2-luciferase reporter) viability, CellTiter-Fluor protease fluorescence, 24 h. 400,000 compounds, 0.49% hits. Potency, µM (top dose mostly 56.7 µM), most hits filed as cytotoxic; also: potency is read from the fitted curve at half-maximal effect; nearly all actives have a fitted effect of over 40% in size
HepG2 tox: qHTS for Inhibitors of TGF-b: Cytotox Counterscreen. HepG2 CAGA-GFP viability, ATP luminescence, 18 h. Potency, µM (series often up to 46.1 µM), without a hit: at the highest dose activity change, negative = cytotoxicity, most hits filed as cytotoxic. 410,000 compounds, 0.76% hits. AID 588856, 2011; also: potency is read from the fitted curve at half-maximal effect
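HepG2 CAGA-GFP cells (1000/well, DMEM with 1% FBS) received compound, then TGF-beta at 500 pg/mL final, and were incubated 18 hours at 37 degrees C. Viability was read by CellTiter-Glo luminescence. Media-only wells were set as complete cell-killing and DMSO as no toxicity.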
CtBP-E1A inh: qHTS Assay for Inhibitors of the CtBP/E1A Interaction; CtBP / adenovirus E1A interaction (AlphaScreen); AlphaScreen GST-E1A/His-CtBP binding, 1536-well; stronger effect = lower value; activity change, % (test concentration not listed); 340,000 compounds, 0.49% hits; AID 651724, 2012; in the data active = activity change below about -65%; inconclusive = mostly about -30% to -63%; also: % is scaled to controls: 0 for no effect and ±100 for the full control effect
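Protein mix (5X: 125 nM each GST-E1A, His-CtBP) was incubated with pinned compound 2 h at 37 deg C in dark, in 50 mM Tris pH 8.0 buffer with 300 mM NaCl. Glutathione donor and nickel acceptor beads followed; AlphaScreen signal read after 1 h.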
TGFb inhibitor: qHTS for Inhibitors of TGF-b. AID 588855, 2011. 410,000 compounds, 1.2% hits. HepG2 CAGA-GFP TGF-b/SMAD3 reporter, GFP fluorescence, 18 h; TGF-beta stimulated, 500 pg/mL final. Potency, µM (doses to about 46.1 µM), for the others: at the top dose activity, negative = inhibition, most hits filed as inhibitors; also: potency is read from the fitted curve at half-maximal effect; % is scaled to controls: 0 for no effect and ±100 for the full control effect; nearly all actives have a fitted effect of over 65% in size
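Read-out: total well GFP (ex488/em500-530) summed from mean per-cell fluorescence. Cells: HEPG2 CAGA-GFP, 1% FBS DMEM, 18 h at 37 degrees C with 500 pg/mL final TGF-beta. Unstimulated wells served as the full-inhibition control; stimulated DMSO wells = 0%.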
Six1-Eya2 inh: qHTS Assay for Inhibitors of the Six1/Eya2 Interaction; AID 651725, 2012; 360,000 compounds, 0.56% hits; Homeobox protein SIX1 (Homo sapiens) + Protein phosphatase EYA2 (Homo sapiens), …; AlphaScreen GST-Six1/His-Eya2 binding, biochemical; stronger effect = lower value; activity change, % (no concentration beside the values); in the data active = activity change below about -65%; inconclusive = mostly about -30% to -63%; also: % is scaled to controls: 0 for no effect and ±100 for the full control effect
Target sequence (O00167 whole entry, looked up): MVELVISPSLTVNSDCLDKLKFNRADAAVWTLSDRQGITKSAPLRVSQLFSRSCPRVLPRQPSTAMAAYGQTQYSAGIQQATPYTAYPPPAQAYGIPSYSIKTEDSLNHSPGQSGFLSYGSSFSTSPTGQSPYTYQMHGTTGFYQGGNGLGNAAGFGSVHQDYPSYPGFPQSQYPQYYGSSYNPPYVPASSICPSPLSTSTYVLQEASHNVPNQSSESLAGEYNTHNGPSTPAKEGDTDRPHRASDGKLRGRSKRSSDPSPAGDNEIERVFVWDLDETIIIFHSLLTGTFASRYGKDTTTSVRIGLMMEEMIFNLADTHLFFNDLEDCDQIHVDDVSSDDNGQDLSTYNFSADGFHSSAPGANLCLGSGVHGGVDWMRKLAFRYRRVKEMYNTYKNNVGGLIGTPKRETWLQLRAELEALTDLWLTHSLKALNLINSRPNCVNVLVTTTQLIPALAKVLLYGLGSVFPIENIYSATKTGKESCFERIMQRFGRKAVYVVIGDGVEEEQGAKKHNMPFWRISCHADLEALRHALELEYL
Target sequence (Q15475 whole entry, looked up): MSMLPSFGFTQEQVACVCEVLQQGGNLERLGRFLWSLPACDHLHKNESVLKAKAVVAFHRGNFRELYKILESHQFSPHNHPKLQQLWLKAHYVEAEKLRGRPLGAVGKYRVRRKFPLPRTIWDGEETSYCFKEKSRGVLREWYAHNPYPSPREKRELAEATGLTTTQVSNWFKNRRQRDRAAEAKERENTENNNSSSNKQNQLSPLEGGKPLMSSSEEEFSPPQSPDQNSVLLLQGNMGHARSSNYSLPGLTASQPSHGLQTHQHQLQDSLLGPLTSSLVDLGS
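Compounds are tested against tagged Six1 and Eya2 proteins bridged by glutathione donor and nickel acceptor beads; after a one-hour incubation at 37 °C without light, AlphaScreen emission is recorded.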
* marks the source's active call; other numbers are inactive results; i = inactive; ? = inconclusive; . = no result shown. Unless noted, calls follow the shape of the dose curve; as a rule, active = well fitted curve in the direction sought with a large enough effect; inconclusive = small, poorly fitted or top-dose-only effect, or another doubt; inactive = no such curve, though single readings can be large; an effect the other way counts as inactive or inconclusive.

SMILES	ATXN2 expr inh	S2 tox	HepG2 tox	CtBP-E1A inh	TGFb inhibitor	Six1-Eya2 inh
c1ccc2c(Nc3nc(-c4ccncc4)nc4ccccc34)cccc2c1	-23%	i	-64%	6	-16%	4
O=C1NC(Cc2ccc(O)cc2)c2nc3cc(F)ccc3c(=O)n2-c2cc3ccccc3cc21 (stereo not drawn)	?	?	-21%	-3	20µM*	-10
O=C1Nc2cc(C(=O)NCCCN3CCCC3)ccc2S/C1=C/c1cccc(Cl)c1	.	?	16µM*	-8	?	0
COc1ccc(-n2nc3c(c2NC(=O)C(=O)N2CCN(C)CC2)CSC3)cc1	1%	i	4%	.	0%	.
O=[N+]([O-])c1ccc(/C=N/n2c(CO)nc3ccccc32)s1	?	i	-13%	3	?	1
N=c1c(C(=O)NCCc2ccccc2)cc2c(=O)n3ccccc3nc2n1Cc1ccco1	-18%	i	-1%	-2	-13%	0
O=C(N/N=C/c1c[nH]c2ccc(Br)cc12)c1ccc2c(c1)OCO2	-11%	?	-29%	-18	15%	-15
CCOc1ccc(S(=O)(=O)N2CCC(N3CCN(Cc4ccc(F)cc4)C(=O)C3=O)CC2)cc1	-7%	i	1%	.	-25%	.
CCCCN(CCCC)c1ccc(Cn2ccc3ccccc32)cc1	.	.	-72%	.	18µM*	.
CCN(CC)CCCNc1nc2ccccc2c2[nH]c3ccc(OC)cc3c12	?	6µM*	-112%	-75*	?	?
Oc1[nH]c2ccccc2c1N=NC(=S)NCCc1ccccc1	-4%	i	-50%	-29	11µM*	?
CN(CCOCCOc1ccc2ccccc2c1)Cc1ccccc1	-11%	i	-36%	0	?	-5
O=C(N/N=C/c1cn(Cc2ccccc2)c2ccccc12)c1cc(O)cc(O)c1	4%	i	-17%	-26	1%	-16
Cc1ccc(-n2c(SCc3ccccc3F)nc3[nH]ncc3c2=O)cc1Cl	?	35µM*	-97%	.	?	.
C/C(=N\Nc1nccnc1Cl)c1ccc(O)cc1	4%	i	-34%	-11	0%	-16
Cc1cccc(-c2nc3nc(C)cc(NCc4ccccc4Cl)n3n2)c1	-9%	i	-32%	.	?	.
COc1cc([N+](=O)[O-])cc(/C=N/NC(=O)C(O)(c2ccccc2)c2ccccc2)c1O	-24%	i	-24%	-82*	-18%	?
CN(Cc1ccccc1)C(=O)c1[nH]cnc1C(=O)Nc1nccs1	7%	i	-2%	?	10%	-74*
O=c1c(Cl)c(Cl)cnn1Cc1ccccc1Cl	8.9µM*	10µM*	-104%	5	?	-5
N=C(N)SCc1cn(-c2ccccc2)nc1-c1ccc(Br)cc1	?	?	11µM*	-5	?	18
Cc1ccc(C)c(CN2CCC(CNC(=O)Nc3ccc(Cl)cc3)CC2)c1	12%	i	2%	7	0%	7
COc1ccc(C(CCNCc2ccc(N(C)C)cc2)C(C)C)cc1 (stereo not drawn)	.	?	10µM*	.	?	-67*
O=C(/C=C/c1ccco1)Oc1ccc(C(=S)N2CCOCC2)cc1	-32%	?	5%	-93*	-10%	-89*
Cc1cc(Cl)ccc1OCC(=O)N1CCOc2ccc(CN3C[C@@H](C)O[C@@H](C)C3)cc2C1	.	i	.	.	.	.
CC(CCC(C)C(C)(C)C)[C@@H]1CC[C@H]2C3C[C@H](OS(O)(=S)=S)[C@H]4C[C@H](OS(O)(=S)=S)[C@@H](OS(O)(=S)=S)C[C@]4(C)[C@H]3CC[C@]12C (stereo partly drawn) (tested in a mixture with another compound)	?	18µM*	16µM*	?	?	?
SMILES	ATXN2 expr inh	S2 tox	HepG2 tox	CtBP-E1A inh	TGFb inhibitor	Six1-Eya2 inh
COc1cccc(-n2nnnc2S(C)(=O)=O)c1	?	28µM*	-101%	6	?	-11
O=C(NNc1c2ccccc2nc2ccccc12)c1ccc(O)cc1	-19%	?	-2%	-75*	-1%	?
O=S(=O)(c1ccc(Cl)cc1)c1nnn2c1nc(NCc1cccs1)c1sccc12	.	.	-2%	.	40%	.
CC1CCCN(C(=O)Cn2c(=O)n(CC3CCC(C(=O)NC(C)C)CC3)c(=O)c3sccc32)C1 (stereo not drawn)	-3%	i	-5%	.	1%	.
COc1ccc(NC(=O)c2cc(S(=O)(=O)NCC3COc4ccccc4O3)ccc2F)cc1 (stereo not drawn)	-9%	i	-12%	4	?	0
O=C(Nc1nc2ccccc2[nH]1)c1ccccc1OC(F)F	?	i	-26%	-28	?	-1
COC(=O)c1c(C(=O)OC)c2ccccn2c1C(=O)c1ccccc1	-9%	?	1%	11	5%	2
Cc1ccc(/C=C2\SC(=S)N(CCCC(=O)Nc3cccnc3)C2=O)cc1	3.5µM*	?	-1%	0	-17%	0
N#C/C(=C(/O)CN1CCN(c2ccccc2F)CC1)c1nc(-c2ccc(Cl)cc2)cs1	?	i	-44%	-11	7.9µM*	-7
O=C(N/N=C/c1cc(Br)cc(Cl)c1O)c1ccc2c(c1)OCO2	13µM*	i	-64%	-83*	?	-81*
Cc1ccc(N(C(=O)Cc2cccs2)C(C(=O)NC2CCCCC2)c2ccccn2)cc1C (stereo not drawn)	-17%	28µM*	-53%	4	?	1
C=Cc1ccc(Cn2c(C(=O)O)c(CNCc3cccs3)c3ccc(C)cc32)cc1	?	.	13µM*	.	?	.
CC(=O)Oc1ccc(OC(C)=O)c(SCCCCCN2CCOCC2)c1	?	?	-81%	7	16µM*	-2
COc1ccc(C(=O)NCCn2cc(SCc3c(F)cccc3Cl)c3ccccc32)cc1	?	14µM*	-12%	.	16µM*	.
CCOc1cccc(/C=N/NC(=O)c2cccnc2)c1O	.	?	-20%	.	?	?
COc1ccc(-c2ccoc2)cc1C1C2C=CCC(C)C2C(=O)N1Cc1ccccc1 (stereo not drawn)	.	.	-28%	.	16µM*	.
COc1ccc(C2C3C=CCC(c4cccc(/C=C/c5ccccc5)c4)C3C(=O)N2Cc2ccccc2)cc1Cl (stereo not drawn)	.	.	1%	.	2%	.
CNc1nc(-c2ccccn2)nnc1-c1ccccc1	?	?	-6%	-95*	-13%	-93*
